The results in this text go back to PubChem BioAssay.

A number with no mark means an inactive call. Activity calls are given as the source filed them.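 How the source made its calls: active means thallium flux through the channel raised or lowered by more than 3 SD from vehicle-only wells, actives on both sides; inactive means the rest.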

Holding throughout (assay): BK channel mutant inhibitors and activators – cell-based, U2OS BacMam, thallium flux, beta subunits, selectivity assay, profiling panel (AID 1259406);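 further: initial slope of Thallos dye fluorescence rise after thallium is added; log ratio against the mean of 0.3% DMSO vehicle wells on the same plate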
One test has as its system F380Y/beta2Delta. Particulars: U2OS BacMam BK variants, at 30 µM.
Another test deals with F380Y/beta4. Particulars: U2OS BacMam BK variants, at 30 µM.
Test [1] addresses Calcium-activated potassium channel subunit alpha-1 (Homo sapiens) + Leucine-rich repeat-containing protein 26 (Homo sapiens) (UniProt Q12791+Q2I0M4). Particulars: U2OS BacMam BK variants, F380Y/Slo1WT/gamma1, at 30 µM.
Another test concerns R275C. Particulars: U2OS BacMam BK variants, at 30 µM.
For the next test, the system named is R275C/beta1. Particulars: U2OS BacMam BK variants, at 30 µM.
The next test has as its system R275C/beta2Delta. Particulars: U2OS BacMam BK variants, at 30 µM.
A further test relates to R275C/beta4. The settings on record: U2OS BacMam BK variants, at 30 µM.
In a further test the test system is R275C/Slo1WT/beta2. The settings on record: U2OS BacMam BK variants, at 30 µM.

Chain of Calcium-activated potassium channel subunit alpha-1 (Homo sapiens) + Leucine-rich repeat-containing protein 26 (Homo sapiens) (Q2I0M4 whole entry, looked up, one chain of several): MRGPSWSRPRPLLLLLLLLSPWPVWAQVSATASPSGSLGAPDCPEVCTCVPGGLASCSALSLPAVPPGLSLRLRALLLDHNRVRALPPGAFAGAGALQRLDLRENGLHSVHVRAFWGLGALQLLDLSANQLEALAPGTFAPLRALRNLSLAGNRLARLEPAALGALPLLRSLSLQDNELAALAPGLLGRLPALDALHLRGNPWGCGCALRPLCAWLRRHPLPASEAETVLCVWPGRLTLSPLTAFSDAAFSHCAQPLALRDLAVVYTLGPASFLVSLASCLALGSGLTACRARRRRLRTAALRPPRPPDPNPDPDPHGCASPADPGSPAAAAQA

As for `COc1cc(OC)c(C(=O)CCCN2CCCC2)c(OC)c1`, the log fold change Tl+ flux is -0.00493 in the test on F380Y/beta2Delta; -0.0142 with F380Y/beta4; 0.0079 in test [1]; 0.0465 in the test on R275C; 0.0151 in the test on R275C/beta1; 0.0392 in the test with R275C/beta2Delta. Besides, the log fold change Tl+ flux in the test on R275C/beta4 is 0.0301; with R275C/Slo1WT/beta2, 0.0326.
For the molecule `CN(CCCN1c2ccccc2CCc2ccccc21)CC(=O)c1ccc(Cl)cc1`, the log fold change Tl+ flux is -0.0465 in the test on F380Y/beta2Delta; 0.0103 in the test on F380Y/beta4; 0.00396 in test [1]; -0.00393 in the test on R275C; 0.055 in the test with R275C/beta1; 0.0142 in the test on R275C/beta2Delta. Besides, the log fold change Tl+ flux was 0.0763 with R275C/beta4 and -0.0536 in the test on R275C/Slo1WT/beta2.
On to `Cc1ccc(NC(=O)c2ccc(CN3CCN(C)CC3)cc2)cc1Nc1nccc(-c2cccnc2)n1`, for which the log fold change Tl+ flux was 0.0732 in the test on F380Y/beta2Delta; -0.0387 in test [1]; -0.00147 in the test with R275C; 0.00665 in the test on R275C/beta1; 0.0291 in the test with R275C/beta2Delta.
For the molecule `CCCc1nc(C)c2c(=O)[nH]c(-c3cc(S(=O)(=O)N4CCN(CC)CC4)ccc3OCC)nn12`, the log fold change Tl+ flux is 0.0398 with F380Y/beta2Delta; 0.0304 with F380Y/beta4; 0.0127 in test [1]; -0.0462 in the test with R275C; 0.019 with R275C/beta1; 0.017 with R275C/beta2Delta. Moreover, the figures for the log fold change Tl+ flux in the test with R275C/beta4 and in the test on R275C/Slo1WT/beta2 were -0.00355 and 0.00306, respectively.
As for `CCN(CC)CCNC(=O)c1cc(Cl)c(N)cc1OC`, the log fold change Tl+ flux was -0.0588 in the test on F380Y/beta2Delta; -0.0267 in the test on F380Y/beta4; 0.0156 in test [1]; 0.0337 with R275C; -0.0145 in the test with R275C/beta1; -0.0122 with R275C/beta2Delta. In addition, the results for the log fold change Tl+ flux in the test on R275C/beta4 and in the test with R275C/Slo1WT/beta2 were -0.0991 and -0.0439, respectively.
Turning to `CNNCc1ccc(C(=O)NC(C)C)cc1`, the log fold change Tl+ flux is 0.00407 with F380Y/beta2Delta; -0.0214 in the test on F380Y/beta4; -0.0918 in test [1]; -0.164 (active) in the test with R275C; -0.022 with R275C/beta1; -0.0281 in the test on R275C/beta2Delta. The figures for the log fold change Tl+ flux in the test on R275C/beta4 and with R275C/Slo1WT/beta2 were 0.042 and 0.0113, respectively.
With `CN1CCC(=C2c3ccccc3CCc3sccc32)CC1`, the log fold change Tl+ flux with F380Y/beta2Delta was -0.0147; in test [1] it was 0.0222; in the test with R275C, -0.0315; with R275C/beta1 it was 0.0886; in the test with R275C/beta2Delta it was 0.0371.
With `CCN1CCN(c2cc3c(cc2F)c(=O)c(C(=O)O)cn3C2CC2)CC1`, the log fold change Tl+ flux with F380Y/beta2Delta is -0.0171; in the test with F380Y/beta4 it was 0.015; in test [1], 0.00572; in the test with R275C it was -0.0438; in the test with R275C/beta1, 0.0122; in the test with R275C/beta2Delta it was 0.0322. Besides, the values for the log fold change Tl+ flux in the test with R275C/beta4 and with R275C/Slo1WT/beta2 were 0.0288 and 0.165 (active), respectively.
Take `Cc1ncc([N+](=O)[O-])n1CC(O)CCl` (centres undefined): the log fold change Tl+ flux is -0.0158 with F380Y/beta2Delta; -0.0171 with F380Y/beta4; -0.013 in test [1]; 0.00346 with R275C; -0.0317 in the test with R275C/beta1; -0.0154 in the test with R275C/beta2Delta. Also, the log fold change Tl+ flux in the test with R275C/beta4 is -0.0435; with R275C/Slo1WT/beta2, -0.016.
On to `CC(C)(C#N)c1cc(Cn2cncn2)cc(C(C)(C)C#N)c1`, for which the log fold change Tl+ flux in the test on F380Y/beta2Delta is 0.0269; in the test on F380Y/beta4, -0.0138; in test [1], 0.043; in the test with R275C, -0.0232; with R275C/beta1 it was 0.00836; with R275C/beta2Delta it was 0.00182. In addition, the results for the log fold change Tl+ flux in the test with R275C/beta4 and in the test on R275C/Slo1WT/beta2 were -0.00704 and -0.000892, respectively.
As for `COc1ccccc1OCC(O)CN1CCN(CC(=O)Nc2c(C)cccc2C)CC1` (centres undefined), the log fold change Tl+ flux is 0.0304 in the test with F380Y/beta2Delta; -0.01 in the test on F380Y/beta4; -0.0153 in test [1]; -0.0477 in the test with R275C; 0.0435 in the test on R275C/beta1; 0.00123 with R275C/beta2Delta. Further, the log fold change Tl+ flux in the test on R275C/beta4 is 0.0205; in the test on R275C/Slo1WT/beta2 it was 0.0142.
On to `O=C(c1ccc(F)cc1)C1CCN(CCn2c(=S)[nH]c3ccccc3c2=O)CC1`, for which the log fold change Tl+ flux in the test with F380Y/beta2Delta was -0.00369; in the test with F380Y/beta4, 0.0138; in test [1] it was -0.000443; in the test on R275C it was 0.0338; in the test with R275C/beta1, -0.0174; with R275C/beta2Delta, -0.00339. Further, the results for the log fold change Tl+ flux in the test on R275C/beta4 and in the test with R275C/Slo1WT/beta2 were -0.00101 and 0.0813 (active), respectively.
Consider `CCCc1c(OCCCCc2nn[nH]n2)ccc(C(C)=O)c1O`, for which the log fold change Tl+ flux is 0.0962 (active) in the test on F380Y/beta2Delta; 0.186 (active) in test [1]; 0.0659 in the test with R275C; 0.282 (active) with R275C/beta1; 0.193 (active) with R275C/beta2Delta.
Take `CC(C)[C@H](N)C(=O)OCCOCn1cnc2c(=O)[nH]c(N)nc21`: the log fold change Tl+ flux was -0.00659 with F380Y/beta2Delta; -0.0146 with F380Y/beta4; 0.0174 in test [1]; -0.11 in the test with R275C; 0.0176 in the test on R275C/beta1; 0.0029 with R275C/beta2Delta. The log fold change Tl+ flux in the test on R275C/beta4 is 0.0146; in the test with R275C/Slo1WT/beta2 it was -0.011.
Consider `CCc1c(C)[nH]c2c1C(=O)C(CN1CCOCC1)CC2` (centres undefined), for which the log fold change Tl+ flux in the test with F380Y/beta2Delta is 0.0445; in the test on F380Y/beta4 it was -0.00138; in test [1], -0.0511; in the test with R275C it was 0.0162; in the test on R275C/beta1 it was -0.0312; in the test with R275C/beta2Delta, 0.0494. The log fold change Tl+ flux with R275C/beta4 was -0.0175; in the test with R275C/Slo1WT/beta2, 0.00393.
For the molecule `C[C@@H]1CN(CCCn2c3ccccc3c3ccccc32)C[C@H](C)N1`, the log fold change Tl+ flux was 0.138 (active) in the test on F380Y/beta2Delta; 0.64 (active) in the test on F380Y/beta4; 0.0245 in test [1]; 0.377 (active) in the test on R275C; 0.219 (active) with R275C/beta1; 0.146 (active) in the test on R275C/beta2Delta. Further, the log fold change Tl+ flux was 0.312 (active) with R275C/beta4 and 0.00517 in the test with R275C/Slo1WT/beta2.
